# RORgamma inh: inhibitors of mouse ROR gamma transcriptional activity | P51450 | Drosophila S2 Gal4-RORgamma UAS-luciferase reporter, 20 h | Potency, µM (highest dose often 53.6 µM), inactives show at the highest dose activity change, negative = inhibition, actives largely listed as inhibitors | 310,000 tested, 5.4% active | AID 2551; further: potency means the concentration at half of the fitted maximal effect; nearly all actives have a fitted effect of over 60% in size
# Target sequence (P51450 whole entry, looked up, the tested form may be a part): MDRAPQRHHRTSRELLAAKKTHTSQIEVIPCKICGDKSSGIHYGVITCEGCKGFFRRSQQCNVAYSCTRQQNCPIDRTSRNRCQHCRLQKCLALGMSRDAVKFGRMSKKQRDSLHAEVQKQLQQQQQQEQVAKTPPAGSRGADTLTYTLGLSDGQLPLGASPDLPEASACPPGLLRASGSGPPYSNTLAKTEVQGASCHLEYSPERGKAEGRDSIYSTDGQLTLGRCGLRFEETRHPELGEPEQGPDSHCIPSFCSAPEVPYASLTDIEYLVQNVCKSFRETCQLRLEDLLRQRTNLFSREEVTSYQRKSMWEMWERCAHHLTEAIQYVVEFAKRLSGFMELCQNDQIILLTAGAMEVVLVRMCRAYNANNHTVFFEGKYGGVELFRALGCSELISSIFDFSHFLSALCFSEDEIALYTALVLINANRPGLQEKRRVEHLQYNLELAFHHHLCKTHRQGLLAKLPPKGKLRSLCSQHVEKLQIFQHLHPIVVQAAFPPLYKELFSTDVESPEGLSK
#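 Drosophila Schneider cells stably carrying a metallothionein-driven Gal4 DBD–ROR gamma fusion and a UAS-Photinus luciferase reporter were exposed to compound for 1 hr, then induced with copper sulfate (700 uM final) for 20 hr at ambient temperature before luminescence reading.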
# IL1B secr inh: inhibitors of inflammasome signaling (IL-1 beta secretion); THP-1 LPS/ATP IL-1B secretion, AlphaLISA, 16 h; hits give low values; activity change, % at 57.5 µM; 360,000 tested, 4.7% active; in the data active means activity change below about -50%; inconclusive means mostly about -30% to -49%
#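 THP-1 cells pretreated 1 hr with compounds (up to 57.5 uM final), then stimulated with LPS (250 ng/mL final) plus ATP (1.25 mM final); secreted IL-1B measured by AlphaLISA after 16 hr, decreased signal indicating inhibition.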
# DT40 TDP1 no CPT: qHTS for Inhibitors of human tyrosyl-DNA phosphodiesterase 1 (TDP1): qHTS in cells in absence of CPT. 420,000 tested, 15% active. DT40 Tdp1-/- hTDP1 cells, no CPT, ATP luminescence, 48 h. AID 686978, 2013. Potency, µM (series often up to 46.2 µM), for inactives: at the highest dose activity change, negative = growth inhibition, hits mostly inhibitors; further: potency means the concentration at half of the fitted maximal effect; nearly all actives have a fitted effect of over 55% in size
#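 No-CPT arm: Tdp1-/-;hTDP1 DT40 cells (400/well) plus compounds, incubated ≥48 hr at 37 °C. Readout CellTiter-Glo luminescence.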
# DT40 TDP1 CPT: growth inhibition of DT40 Tdp1-/-;hTDP1 cells with camptothecin (screen for TDP1 inhibitors) | chicken DT40 Tdp1-/-;hTDP1 cells + 20 nM CPT, ATP luminescence, 48 h | Potency, µM (series often up to 46.2 µM), without a hit: at the top dose activity change, negative = growth inhibition, hits mostly inhibitors | 420,000 tested, 12% active | AID 686979; further: potency means the concentration at half of the fitted maximal effect; nearly all actives have a fitted effect of over 55% in size
#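 Chicken DT40 Tdp1-/- cells stably complemented with human TDP1 were seeded at 400 cells/well in medium containing 20 nM camptothecin, exposed to pin-transferred compounds, and grown at 37 °C for at least 48 hr. Viability was read as ATP luminescence.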
# VP16 counter: counter-screen for ROR gamma inhibitors: Gal4-VP16 reporter; Drosophila S2 Gal4-VP16 UAS-luciferase, luminescence, 20 h; Potency, µM (doses to about 53.6 µM), inactives show top-dose activity, negative = inhibition, actives largely listed as inhibitors; 310,000 tested, 3.5% active; AID 2546;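 further: Gal4-VP16 expression switched on by copper sulfate through the metallothionein promoter; potency means the concentration at half of the fitted maximal effect; nearly all actives have a fitted effect of over 50% in size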
# ELG1 repair inh: blocks ELG1-dependent DNA repair in HEK293T cells. HEK293T ELG1-luciferase reporter, luminescence, 16 h; DNA damage induced by 5-fluorouridine. AID 504467. Potency, µM (series often up to 46.1 µM), inactives show at the highest dose activity change, negative = inhibition, usual class: inhibitors. 330,000 tested, 2.3% active; further: potency means the concentration at half of the fitted maximal effect; nearly all actives have a fitted effect of over 55% in size
#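 Overnight (16 hr) co-exposure of 2,000 cells/well to 5-fluorouridine and compound at 37 °C preceded detection. Luciferase was quantified via ONE-Glo luminescence; loss of signal denotes inhibition.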
# * = called active by the depositor; u = inconclusive; x = not tested or not shown; [ ] = another dose, or the depositor's remark. Compounds with a hit are over-represented: about 21% of the library has one in this group of screens. Unless noted, the call rests on the fitted dose curve; in most records, active means well fitted curve in the direction sought with a large enough effect; inconclusive means small, poorly fitted or top-dose-only effect, or another doubt; inactive means no such curve, though single readings can be large; an effect the other way counts as inactive or inconclusive. On the % scale 0 is the no-effect control and ±100 the full control effect.
SMILES,RORgamma inh,IL1B secr inh,DT40 TDP1 no CPT,DT40 TDP1 CPT,VP16 counter,ELG1 repair inh
CCOC(=O)c1cc(-c2ccc(F)cc2)n(CCC(=O)NC2CCC(C)CC2)c1C (stereo not given),x,x,16.4µM*,u,x,x
Cc1cc(Nc2ccc(C(C)C)cc2)nc(-n2nc(C)cc2C)n1,x,x,0.82µM*,0.581µM*,x,x
Cc1cccc(-c2ccc3[nH]c4c(c3c2)CCN2C[C@@H]([C@H](C)OC(=O)Nc3ccccc3C)[C@@H](N(C)C(=O)Nc3ccccc3C)C[C@@H]42)c1,x,-21.1,25.9µM*,u,x,x
CCOC(=O)[C@H]1[C@H]2COc3cc(OC)ccc3[C@@H]2N2C(=O)[C@@H](CO)NC(=O)[C@@]12C,x,x,x,x,x,20.0%
Cc1cccc(COC(=O)Nc2ccc(NC(=O)c3ccccc3Cl)cc2)c1,-2.6%,-12.2,u,-23.7%,12.8%,-10.1%
Cc1[nH]c2ccccc2c1C1(O)C(=O)N(Cc2ccccc2)c2ccc(Cl)cc21 (stereo not given),x,x,5.17µM*,6.51µM*,x,x
O=C(CSCc1ccc(F)cc1)N1CCc2c([nH]c3ccccc23)C1c1ccccc1 (stereo not given),x,x,14.6µM*,20.6µM*,x,x
O=C(Cn1cnc2cc([N+](=O)[O-])ccc2c1=O)NCc1ccc(Cl)cc1,10.9%,0.0,u,-3.0%,24.7%,-7.1%
COc1ccc(-c2sc3ccccc3c2-c2cc(OC)ccc2C=O)cc1,x,78.1,20.6µM*,u,x,x
CC(C)CN(CCNC(=O)CCN1N=C(c2ccccc2)CCC1=O)CC(C)C,x,x,-19.8%,-24.9%,x,x
Cc1cc(=S)nc(-c2ccccn2)[nH]1,0.794µM*,-0.1,4.61µM*,3.26µM*,u,u
CCCCCCSc1cccc(-c2nc3ccccn3c2NCc2ccccc2)c1,x,-29.7,16.4µM*,16.4µM*,x,-18.2%
COc1ccc(Cc2nc3ccc(C(=O)NCC4COCCO4)cc3o2)cc1OC (stereo not given),21.3%,14.1,9.4%,-8.8%,-14.1%,-17.9%
COc1cccc(NC(=O)N(Cc2c[nH]c3ccccc23)C2CCCCCC2)c1,x,x,9.2µM*,11.6µM*,x,x
COc1cc(-c2noc(C)c2C#CC2(N)CCCCC2)cc(OC)c1OC,-11.0%,-12.7,u,u,-0.2%,u
OC(COCC(F)(F)C(F)(F)C(F)(F)C(F)F)Cn1c2ccccc2c2ccccc21 (stereo not given),u,-102.9*,8.2µM*,13µM*,5.01µM*,-18.4%
O=C(COC(=O)Cc1c(F)cccc1Cl)NC(=O)Nc1ccccc1F,x,22.0,-1.6%,4.9%,x,8.2%
CCN(CC)CCC(c1ccc(OC)cc1)c1c(OC)cc(OC)c2c(C)cc(=O)oc12 (stereo not given),-17.4%,x,x,x,-15.8%,x
O=C(CSc1nc(C2CC2)nc2ccccc12)N1c2ccccc2Sc2ccc(C(F)(F)F)cc21,-7.3%,u,23.1µM*,8.2µM*,5.1%[0.365 µM],-2.4%
O=C(CNS(=O)(=O)c1ccccc1)Nc1ccc(C(F)(F)F)cc1,23.9%,-1.4,16.4µM*,16.4µM*,u,-0.4%
O=C(Nc1ccc2c(c1)OCO2)c1ccc2sc([C@@H]3O[C@H](CO)[C@H](O)[C@H](O)[C@H]3O)nc2c1,x,-7.0,0.6%,u,x,x
Cc1cc(C)nc(N/N=C/c2ccc3c(c2)OCCO3)n1,u,-13.3,u,3.3%,-17.9%,u
Cc1nc2nc(CSc3ccc(Cl)cc3)cc(=O)n2[nH]1,-22.3%,16.4,0.7%,7.8%,0.4%,15.2%
CCOc1ccc(NCc2cccn2-c2nnc(N3CCC(C(=O)NCCc4ccc(OCC)c(OCC)c4)CC3)s2)cc1,x,x,8.2µM*,14.6µM*,x,x
COc1ccc2cc1Oc1ccc(cc1)CC1c3c(cc4c(c3Oc3cc5c(cc3OC)CCN(C)C5C2)OCO4)CCN1C (stereo not given),-18.8%,x,x,x,0.6%,x
SMILES,RORgamma inh,IL1B secr inh,DT40 TDP1 no CPT,DT40 TDP1 CPT,VP16 counter,ELG1 repair inh
O=C(c1ccc2ccccc2c1)N1CCN(S(=O)(=O)/C=C/c2ccccc2)CC1,21.9%,-25.9,25.9µM*,16.4µM*,-3.7%,u
Cc1cc(N(CCO)CCO)nc(-n2nc(C)cc2C)n1,-29.7%,-1.4,-11.7%,1.2%,10.5%,0.0%
COc1cc(/C=C(\C#N)c2ccccn2)ccc1OCc1ccccc1,u,-4.4,u,20.6%,-17.4%,u
CC(C)N(Cc1nc(-c2ccccc2)no1)C(=O)COc1ccccc1,u,0.9,u,u,u,-1.9%
CCn1c(SCC(=O)NCc2ccccc2)nnc1-c1c[nH]c2ccccc12,u,-12.2,-12.2%,u,-1.9%,-17.2%
O=S1(=O)CCC(N=Nc2c(O)n(Cc3ccccc3)c3ccccc23)C1 (stereo not given),39.0%,-9.2,u,20.6µM*,8.7%,0.0%
C=CCOc1ccc(CNc2ccc3[nH]c(=O)[nH]c3c2)cc1OC,0.5%,9.4,-7.0%,7.2%,9.4%,-9.1%
Cc1ccc(-n2nnnc2SCC(=O)c2c(N)n(C3CC3)c(=O)[nH]c2=O)c(C)c1,x,43.6,u,u,x,u
O=C(c1ccc(NS(=O)(=O)c2ccccc2)cc1)N1CCCC1,18.7%,-7.0,-4.8%,-18.9%,-2.2%,7.7%
O=[N+]([O-])c1ccc(Cc2nnc(-c3ccc(F)cc3)o2)cc1,-22.0%,-5.3,-23.5%,-18.5%,-14.6%[10 µM],u
CC(=O)Nc1ccc(C)c(NC(=S)Nc2ccc(F)cc2)c1,-18.6%,15.6,-11.7%,-18.0%,7.2%,-10.1%
O=c1oc(=S)oc2c1[C@H](c1ccc(Cl)cc1)O[C@H](C1CC1)C2,x,16.8,-13.6%,-3.4%,x,x
Cc1ccc(C(c2nnnn2C2CCCCC2)N2CCc3ccccc32)cc1 (stereo not given),9.4%,u,u,u,u,-2.1%
Cc1ccc(C)n1N1C(=O)/C(=C\c2ccc(Cl)cc2)SC1=S,40.0%,-90.5*,u,u,-2.6%,0.2%
C=CCc1ccc(OCCCCNC(C)CC)c(OC)c1 (stereo not given),-11.7%,-2.3,18.4µM*,u,0.8%,-14.6%
CC(=O)Nc1c(C)nn(-c2ccccc2)c1N1CCC(C(=O)NCc2ccc(F)cc2)CC1,x,x,-7.0%,-22.0%,x,x
CCCNc1c(NS(=O)(=O)c2cccc(C#N)c2)c(=O)oc2ccccc12,-2.0%,-0.1,-0.5%,-12.1%,-7.1%,2.7%
CC(=O)N1CCc2c(sc(NC(=O)c3ccc([N+](=O)[O-])o3)c2C(N)=O)C1,x,-80.0*,7.31µM*,3.66µM*,x,x
Cn1c(-c2ccccc2)nc2cnccc21,0.9%,15.2,u,u,-1.6%,79.7%
Cc1ccc(-n2ncc3c(N4CCN(Cc5ccccc5)CC4)ncnc32)cc1Cl,x,x,9.2µM*,8.2µM*,x,x
CN(C)C(=O)c1cccn1-c1ncc(C(F)(F)F)cc1Cl,5.7%,35.1,4.3%,2.5%,-11.0%,-4.3%

# High-throughput results: PubChem BioAssay, National Center for Advancing Translational Sciences (NCATS)
